# The whole screen tested about 2,100 compounds, of which about 670 (32%) were called active. About 50% were inconclusive and are not listed. Calls come from the whole dose curve; as a rule, active = well fitted inhibition curve with a large enough effect; inconclusive = small, poorly fitted or top-dose-only effect; inactive = no such curve, though single readings can be large or run the other way. The list shows a part of the results.
# Test: CMV-Luciferase Counterscreen for Inhibitors of ATXN expression; note: nearly all actives have a fitted effect of over 55% in size
# Details: HEK-293 CMV-luciferase reporter, luminescence, 24 h; series mostly up to 57.5 µM; activity change, negative = inhibition: at the top concentration
# % is set by controls: 0 for no effect and ±100 for the full control effect; potency is the fitted concentration of half-maximal effect.
Structure (SMILES),Potency,"activity change, negative = inhibition"
CCOC(=O)c1c(SCCN2CCCCC2)n(-c2ccccc2)c(=S)n(-c2ccccc2)c1=O,22.4 µM (active),
O=S(=O)(c1ccc(Cl)cc1)N1CCN(Cc2ccc(O)c3ncccc23)CC1,8.91 µM (active),
Cn1c(=O)c2c(nc(SCCN3CCOCC3)n2Cc2cccc3ccccc23)n(C)c1=O,,-18.8% [at 11.4 µM] (inactive)
Oc1cccc(C(O)CNCc2ccc(-c3ccccc3)cc2)c1 (centres undefined),,-30% (inactive)
Cc1ccc(Sc2nnc(Cc3ccccc3)c3ccccc23)cc1,,-3.53% (inactive)
CCOC(=O)c1c(NC(=O)COC(=O)Cn2cnc3ccccc32)sc(C)c1C,,20.6% (inactive)
COc1cccc(/C=N/NC(=O)c2cc(-c3ccccn3)nc3ccccc23)c1O,2.82 µM (active),
CCOc1ccc(NCc2cccn2-c2nnc(N3CCC(C(=O)NCCCN4CC(C)CC(C)C4)CC3)s2)cc1 (centres undefined),,-19.5% [at 11.4 µM] (inactive)
O=C1c2cccc3cc([N+](=O)[O-])cc(c23)C(=O)N1CCN1CCCC1,0.794 µM (active),
COc1ccc(-c2c[n+]3c(n2-c2ccc(C)cc2)CCCCC3)cc1,6.31 µM (active),
COC(=O)c1ccc(Oc2nc(NC(C)C)nc(N(C)C)n2)cc1,,-22.6% [at 11.4 µM] (inactive)
Cc1cc(=O)oc2c1c(C)nn2-c1cccc(Cl)c1,,-12.8% [at 11.4 µM] (inactive)
O=C(Cc1coc2cc3c(cc12)CCC3)OCC(=O)N1CCCC1=O,15.8 µM (active),
CCCc1cnc(NCCNCC(O)COc2ccc(Cl)c(Cl)c2)nc1 (centres undefined),31.6 µM (active),
Cc1cccc(/C=C/C(=O)c2ccc([N+](=O)[O-])o2)c1,3.55 µM (active),
C=CCn1c(COc2ccccc2)nnc1SC(C)C(=O)N/N=C/c1cc(Cl)ccc1O (centres undefined),10 µM (active),
Cc1sc2nc(CN3CCCC3)nc(N3CCC(C(N)=O)CC3)c2c1C,,3.08% (inactive)
C=C(C)Cn1c(SCC(=O)N/N=C/c2c(O)ccc3ccccc23)nc2ccccc2c1=O,22.4 µM (active),
O=C(N/N=C\c1c(O)ccc2ccccc12)c1ccc(S(=O)(=O)N2CCCCC2)cc1,1.12 µM (active),
CN(C)C(=O)CSc1nc(-c2ccccc2)nc2c1CCCC2,,-18.6% (inactive)
CN(C)CCCNc1nc2cc(-c3cccc(Cl)c3)sc2c(=O)n1C,,-10.1% (inactive)
CCc1nc2c(OCc3ccc(Cl)cc3Cl)cccn2c1N(C=O)Cc1ccc(OC)cc1,3.16 µM (active),
O=C(NC(=S)NCc1nc2ccccc2[nH]1)c1ccc(F)cc1,,290% [at 11.4 µM] (inactive)
Cc1ccc(C)c(S(=O)(=O)N2CCN(c3ncnc4sccc34)CC2)c1,1.41 µM (active),
CCC1(c2ccccc2)ON(c2c(Br)cccc2Br)C1=O (centres undefined),17.8 µM (active),

Structure (SMILES),Potency,"activity change, negative = inhibition"
O=C(Nc1ccccc1N1CCN(C(=O)c2ccccc2)CC1)c1ccc(Br)o1,28.2 µM (active),
COc1ccc(/C=N/NC(=O)c2nc(-c3ccccc3)n(-c3ccccc3)n2)c(O)c1,8.91 µM (active),
Cc1[nH]c(-c2ccc(F)cc2)cc1C(=O)N1CCN(c2ccc(Cl)cc2)CC1,22.4 µM (active),
CC(C)NC1CCC(Nc2ccnc3cc(Cl)ccc23)CC1 (centres undefined),17.8 µM (active),
C=CCn1cnc2c(c1=O)c1nc3ccccc3nc1n2/N=C/c1cc(OC)c(OC)c(OC)c1,,-11.7% (inactive)
OCCNc1c2ccccc2nc2ccccc12,20 µM (active),
Cc1ccc(S(=O)(=O)Nc2ccc(O)c3cccnc23)cc1,28.2 µM (active),
O=C1CCCC(O)=C1C=NCc1ccccc1,,6.36% [at 11.4 µM] (inactive)
CN(C)c1ccc(Cc2cc3c(O)ccc(O)c3cc(Cc3ccc(N(C)C)cc3)c2=O)cc1,,-9.62% [at 11.4 µM] (inactive)
Cc1cccc(/C=N/NC(=O)c2cccc(Cl)c2)n1,,-14.3% [at 11.4 µM] (inactive)
CCc1ccc(-c2nc(CS(=O)CC(=O)NCc3ccco3)c(C)o2)cc1 (centres undefined),0.501 µM (active),
CN(C)CCNc1ncnc2c1ncn2[C@H]1CN(Cc2ccc(-c3ccccc3)cc2)C[C@@H](CO)O1,,-29.3% (inactive)
CCN(CC)c1cc(C)c2cc(NC(=O)c3ccccc3OC)ccc2n1,,-29.6% (inactive)
C[C@H]1O[C@@H](O[C@H]2[C@@H](O)C[C@H](O[C@H]3[C@@H](O)C[C@H](O[C@H]4CC[C@@]5(C)[C@H](CC[C@@H]6[C@@H]5C[C@@H](O)[C@]5(C)[C@@H](C7=CC(=O)OC7)CC[C@]65O)C4)O[C@@H]3C)O[C@@H]2C)C[C@H](O)[C@@H]1O,,-12% (inactive)
O=C(N/N=C/c1cc([N+](=O)[O-])ccc1O)c1cc(-c2ccccc2)nc2ccccc12,1.78 µM (active),
Cc1ccc(C(C)C)c(OCc2ccc(C(=O)N/N=C/c3cccc(O)c3O)cc2)c1,2.82 µM (active),
Cc1ccccc1S(=O)(=O)Cc1ccc(C(=O)N2CCN(c3cccc(C)c3C)CC2)o1,3.98 µM (active),
CCc1ccc(CNC(=O)c2cc3c(C)nc4ccccc4c3o2)cc1,10 µM (active),
O=C(N/N=C/c1c(O)ccc2ccccc12)c1ccc(CO)nc1,8.91 µM (active),
CCCCC(=O)NC(c1ccc(N(CC)CC)cc1)c1ccc2cccnc2c1O (centres undefined),0.282 µM (active),
Cc1cccc(NC(=O)c2ccc(S(=O)(=O)N(C)c3ccccc3)cc2)n1,14.1 µM (active),
O=C(c1ccc(CS(=O)Cc2ccccc2Cl)o1)N1CCN(c2cccc(Cl)c2)CC1 (centres undefined),20 µM (active),
Cc1cccc2c1-c1sc(C(=O)Nc3ccccc3N3CCN(C)CC3)cc1CO2,22.4 µM (active),
CCC(=O)NC(c1ccco1)c1cc(Br)c2cccnc2c1O (centres undefined),8.91 µM (active),

# From PubChem BioAssay AID1745847 (National Center for Advancing Translational Sciences (NCATS), 2022)
